# Reference: PubChem BioAssay (NCATS)
# Records with an inconclusive call do not appear. A number with no mark means an inactive call. Calls of active or inactive are those of the source. Calls follow the shape of the full dose curve; tested in HEK293 reporter line.
# Experiment: qHTS for Inhibitors of the Functional Ribonucleoprotein Complex (vRNP) of Lassa (LASV) Arenavirus: Viability assay - alamar blue signal for LASV Primary Screen (AID 1347083); also: nearly all actives have a fitted effect of over 80% in size
# Settings: cell viability, alamar blue fluorescence (LASV minigenome counter-screen); series mostly up to 57.5 µM; activity change, negative = reduced viability: at the top concentration
# % is scaled to controls: 0 for no effect and ±100 for the full control effect; potency is read from the fitted curve at half-maximal effect.
Compound,Potency,"activity change, negative = reduced viability"
O=C1[C@H](Cc2ccc(O)cc2)N2C(=O)CCN(C(=O)NCc3ccccc3)[C@H]2CN1Cc1cccc2ccccc12,19.3 µM (active),–
Cc1cnc(Nc2ccc(F)cc2Cl)nc1-c1c[nH]c(C(=O)N[C@H](CO)c2cccc(Cl)c2)c1,15.3 µM (active),–
Cc1nn(Cc2ccccc2Cl)c(C)c1CN(C)CC(O)COc1ccc(Cl)cc1 (centres undefined),–,-8.49%
COc1c(N2CCNC(C)C2)c(F)cc2c(=O)c(C(=O)O)cn(C3CC3)c12 (centres undefined),inactive,–
c1ccc2[nH]ccc2c1,–,-8.61%
O=C(O)c1ccccn1,–,6.24%
COc1ncnc(NS(=O)(=O)c2ccc(N)cc2)c1OC,inactive,–
C[C@]12C[C@H](O)[C@H]3[C@@H](CCC4=CC(=O)CC[C@@]43C)[C@@H]1CC[C@@H]2C(=O)CO,inactive,–
CC(=O)Oc1cccc(C)c1,–,5.81%
CS(=O)(=O)c1cccc(CNc2nc(Nc3ccc4c(c3)CCC(=O)N4)ncc2C(F)(F)F)c1,38.5 µM (active),–
COc1cc(S(N)(=O)=O)cc(C(=O)O)c1OC,–,1.47%
CCCN(CCC)c1c([N+](=O)[O-])cc(S(N)(=O)=O)cc1[N+](=O)[O-],–,-31% [at 115 µM]
C[C@@H](N)C(=O)O,–,0.165%
CC[C@@H](C)[C@H](NC(=O)[C@H](CC1CCCCC1)NC(=O)c1ccno1)C(=O)N1CCC2(CCc3ccccc32)CC1,–,-38.6%
O=C(O)c1ccccc1O,–,4.22%
Nc1nnnn1-c1ccccc1,–,-4.23%
CCN(CC)CCCCNc1nc2cc(Cl)c(Cl)cc2nc1-c1ccc(-c2cccs2)s1,–,-13.8%
COc1ncc(-c2ccc3nccc(-c4ccnnc4)c3c2)cc1NS(=O)(=O)c1ccc(F)cc1F,0.0097 µM (active),–
O=C1NS(=O)(=O)c2ccccc21,–,-2.7%
C[C@H](CN1CCCC1)C(=O)c1ccc(C(F)(F)F)cc1,–,5.28%

Compound,Potency,"activity change, negative = reduced viability"
CC(=O)NC(C)c1ccc(Oc2ccc(OC(C)C)cc2)cc1 (centres undefined),–,4.48%
CCCCCCCC(=O)OCC(O)CO (centres undefined),–,-5.18%
CCCCOCCOc1nc(-c2ccc(C(=O)O)c(F)c2)sc1C,–,-2.62%
CC(C)(C(=O)NCC(F)(F)C(F)(F)F)C(=O)N[C@@H]1C(=O)Nc2ccccc2-c2ccccc21,19.3 µM (active),–
CCOC(=O)C(=O)CCCCCCl,–,-3.35%
O=S(c1cc(Cl)cc(Cl)c1O)c1cc(Cl)cc(Cl)c1O,–,3.47%
Cn1c(Nc2ccc(C(F)(F)F)cc2)nc2cc(Oc3ccnc(-c4ncc(C(F)(F)F)[nH]4)c3)ccc21,2.43 µM (active),–
Cc1ccc(-c2ncn(-c3ccc(Nc4nccc(-c5cccc(N6CCOCC6)c5)n4)cc3)n2)cn1,0.485 µM (active),–
C[C@H](NC(=O)Cc1cc(F)cc(F)c1)C(=O)N[C@@H]1C(=O)N(C)c2ccccc2-c2ccccc21,–,0.679%
CC(C)CCCC(C)CCCC(C)CCCCC(C)CCCC(C)CCCC(C)C (centres undefined),–,1.65%
Cc1ccc(C(=O)Nc2cccc(C(F)(F)F)c2)cc1-c1ccc2nc(NCCN3CCOCC3)ncc2c1,13.7 µM (active),–
CCN1CCN(c2cc3c(cc2F)c(=O)c(C(=O)O)cn3C2CC2)CC1,–,-3.47%
COCCn1c2c([n+](Cc3cnccn3)c1C)C(=O)c1ccccc1C2=O,0.109 µM (active),–
S=C(NCc1ccc2c(c1)OCO2)N1CCN(c2ncnc3c2oc2ccccc23)CC1,–,4.47% [at 115 µM]
C=C1C(=CC=C2CCC[C@]3(C)[C@@H]([C@H](C)C=C[C@H](C)C(C)C)CC[C@@H]23)C[C@@H](O)C[C@@H]1O,13.7 µM (active),–
CNC(=O)c1ccc(N2C(=S)N(c3ccc(C#N)c(C(F)(F)F)c3)C(=O)C2(C)C)cc1F,–,-0.352%
COc1ccc2c(c1)c1c3n2CCN(C)C3=NCC1,–,0.69%
Cn1c(=O)n(-c2ccc(C(C)(C)C#N)cc2)c2c3cc(-c4cnc5ccccc5c4)ccc3ncc21,0.0343 µM (active),–
CCOc1cc(NC(C)=O)ccc1C(=O)OC,–,4.41%
